# Experimental data: the supplement of paper PMC11624193, “Coupling cellular drug-target engagement to downstream pharmacology with CeTEAM” (Nature Communications, 2024)
# Counter-ions that a name gives are not always drawn.
# Molecular target: PARP1 L713F-nLuc biosensor (HCT116) (UniProt P09874)
# Assay: PARP1 L713F-nLuc/akaLuc ratio relative to DMSO control (biosensor stabilization) (fold change); higher = more PARP1 biosensor stabilization (target engagement / stabilizer), active = hit call of the paper
# Details: stock concentration (mM; final µM = stock mM x 1): 10; 24 h;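 active = log2 fold change beyond 2 SD from the library mean after excluding viability outliers; inactive = within 2 SD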
# Chain of PARP1 L713F-nLuc biosensor (HCT116) (P09874 whole entry L713F, looked up): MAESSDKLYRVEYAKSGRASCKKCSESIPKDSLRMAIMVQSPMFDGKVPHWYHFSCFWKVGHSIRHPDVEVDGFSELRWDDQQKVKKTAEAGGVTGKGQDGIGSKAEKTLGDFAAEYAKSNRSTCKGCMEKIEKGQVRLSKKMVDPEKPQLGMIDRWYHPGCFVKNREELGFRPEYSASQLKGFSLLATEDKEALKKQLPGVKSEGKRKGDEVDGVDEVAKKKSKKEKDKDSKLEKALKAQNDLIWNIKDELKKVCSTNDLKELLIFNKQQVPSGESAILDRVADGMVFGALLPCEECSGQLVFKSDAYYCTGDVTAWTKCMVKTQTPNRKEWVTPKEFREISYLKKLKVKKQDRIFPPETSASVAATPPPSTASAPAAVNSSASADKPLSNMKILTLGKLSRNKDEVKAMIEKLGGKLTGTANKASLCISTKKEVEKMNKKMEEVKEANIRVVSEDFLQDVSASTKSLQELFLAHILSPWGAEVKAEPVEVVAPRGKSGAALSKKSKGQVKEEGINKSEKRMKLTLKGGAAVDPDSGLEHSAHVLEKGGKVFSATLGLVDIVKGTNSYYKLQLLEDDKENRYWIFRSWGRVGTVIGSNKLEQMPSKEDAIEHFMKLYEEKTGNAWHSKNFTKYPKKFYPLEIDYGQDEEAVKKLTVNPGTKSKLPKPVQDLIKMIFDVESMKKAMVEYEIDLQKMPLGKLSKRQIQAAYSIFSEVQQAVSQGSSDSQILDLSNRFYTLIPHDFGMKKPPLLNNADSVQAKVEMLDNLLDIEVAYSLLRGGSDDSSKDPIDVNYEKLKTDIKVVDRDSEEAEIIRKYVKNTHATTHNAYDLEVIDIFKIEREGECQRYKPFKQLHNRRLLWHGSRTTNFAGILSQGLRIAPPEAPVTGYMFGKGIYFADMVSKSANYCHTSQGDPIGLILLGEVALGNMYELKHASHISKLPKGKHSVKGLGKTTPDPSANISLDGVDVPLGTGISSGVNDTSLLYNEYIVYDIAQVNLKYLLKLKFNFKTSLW
row,Structure (SMILES),PARP1 L713F-nLuc/akaLuc ratio
1,O=C(CCCCCCC(=O)NO)NO [Suberoyl bis-hydroxamic acid],0.788 (inactive)
2,CC(C)(O)CC(=O)NCCn1ccc2ncnc(Nc3ccc(Oc4cccc(C(F)(F)F)c4)c(Cl)c3)c21,0.662 (inactive)
3,O=[N+]([O-])c1cc(Nc2ccc3nonc3c2[N+](=O)[O-])ccc1Cl,1.28 (inactive)
4,Cc1cc(Nc2cc(CN3CCOCC3)c3nc(C)c(Cc4ccc(Cl)cc4F)n3n2)n[nH]1 [Gandotinib],1.75 (inactive)
5,NC(=O)c1ccccc1 [Benzamide],1.08 (inactive)
6,CC[C@H](C)C(=O)O[C@H]1C[C@H](O)C=C2C=C[C@H](C)[C@H](CC[C@@H](O)C[C@@H](O)CC(=O)O)[C@H]21 [Pravastatin sodium],0.829 (inactive)
7,N#CC[C@H](C1CCCC1)n1cc(-c2ncnc3[nH]ccc23)cn1 [Ruxolitinib],0.544 (inactive)
8,NC(=O)c1nc(-c2c(F)cccc2Cl)oc1Nc1ccc(C(=O)N2CCOCC2)cc1,0.914 (inactive)
9,CN(C)CCCCCCNC(=O)c1cccc(-c2cc(O)c3ncccc3c2)c1,0.363 (inactive)
10,CC1(C)CN(C(=O)c2ccc(-c3cccc4nc(NC(=O)C5CC5)nn34)cc2)C1 [Solcitinib],0.98 (inactive)
11,CCN(C(=O)CO)[C@H]1CN(/C(=N\C#N)Nc2cccc(OC(F)F)c2)N=C1c1ccc(Cl)c(Cl)c1,1.37 (inactive)
12,CN1CCN(c2cccc(Nc3nc4c(-c5ccc(S(C)(=O)=O)cc5)cccn4n3)c2)CC1,0.968 (inactive)
13,Nc1nc(Nc2ccc(S(N)(=O)=O)cc2)nn1C(=O)c1c(F)cccc1F,0.483 (inactive)
14,Cc1nc(C(=O)NCC(=O)O)c(O)c2ccc(Oc3ccccc3)cc12 [Roxadustat (FG-4592)],1.63 (inactive)
15,CCCCC[C@H](O)CC(=O)CCc1ccc(O)c(OC)c1 [[6]-Gingerol],1.5 (inactive)
16,CC(C)NC(=O)COc1cccc(-c2nc(Nc3ccc4[nH]ncc4c3)c3ccccc3n2)c1,0.38 (inactive)
17,N#Cc1ccnc(N2C(=O)CC[C@H]2C(=O)N(c2cncc(F)c2)[C@H](C(=O)NC2CC(F)(F)C2)c2ccccc2Cl)c1 [Ivosidenib (AG-120)],0.863 (inactive)

row,Structure (SMILES),PARP1 L713F-nLuc/akaLuc ratio
1,O=c1c(O)c(-c2ccc(O)c(O)c2)oc2cc(O)c(O)c(O)c12 [Quercetagetin],0.792 (inactive)
2,CN1CCN(CCOc2cc(OC3CCOCC3)c3c(Nc4c(Cl)ccc5c4OCO5)ncnc3c2)CC1 [Saracatinib (AZD0530)],0.92 (inactive)
3,O=C(NNS(=O)(=O)c1ccccc1)c1cc(-c2ccnnc2)ccc1F,1.16 (inactive)
4,NC(=O)c1cnc2[nH]ccc2c1N[C@@H]1[C@@H]2CC3C[C@H]1C[C@@](O)(C3)C2 [Peficitinib],1.02 (inactive)
5,Cc1cc(C)nc(SCC(=O)Nc2ncc(Cc3cccc(OCc4cn(Cc5ccccc5)nn4)c3)s2)n1,0.615 (inactive)
6,CC(=O)NCC(=O)N1[C@@H]2CC[C@H]1c1ccc(Nc3ncc(C(F)(F)F)c(NC4CCC4)n3)cc12,1.27 (inactive)
7,Cc1ccc(Nc2nccc(N(C)c3ccc4c(C)n(C)nc4c3)n2)cc1S(N)(=O)=O [Pazopanib],1.33 (inactive)
8,CN(C)c1nc2c(Br)c(Br)c(Br)c(Br)c2n1CC(=O)O,1.02 (inactive)
9,Cn1cc(C(N)=O)ccc1=O [Nudifloramide],0.909 (inactive)
10,Cc1nc(Nc2cnn(C3CCNCC3)c2)nc2c1N(C)C(=O)c1cc3ccccc3cc1N2C,0.761 (inactive)
11,NCCNc1ccc(NCCN)c2c1C(=O)c1ccncc1C2=O [Pixantrone Maleate],1.15 (inactive)
12,Nc1nc2cc(CC[C@H]3C[C@@H](n4ccc5c(N)ncnc54)[C@H](O)[C@@H]3O)ccc2cc1Br,0.465 (inactive)
13,CCc1cncnc1N1CCN(Cc2nc3ccc(C(F)(F)F)cc3[nH]2)CC1,0.681 (inactive)
14,O=C(O)CNC(=O)c1c(O)cc(CCc2ccccc2)n2ncnc12 [Enarodustat],1.29 (inactive)
15,O=C(O)CNC(=O)c1ncc(-c2cccc(F)c2)cc1O,0.618 (inactive)
16,CCN(CC)CCCC[C@H](NC(=O)[C@H](CC(C)C)NC(=O)[C@H](C)NC(=O)[C@H](Cc1ccccc1)NC(=O)c1ccc(C(C)(C)C)cc1)C(=O)N[C@@H](CO)C(=O)OC,1.47 (inactive)
